Laboratory results taken from PubChem BioAssay (NCATS).
Results filed as inconclusive are left out. Active and inactive are the calls of the source. Calls follow the shape of the dose curve; as a rule, active = well fitted curve in either direction with a large enough effect (not every such curve was filed as active); inconclusive = small, poorly fitted or top-dose-only effect, or another doubt; inactive = flat fitted curve, though single readings scatter.

target: Mitogen-activated protein kinase 10 (Mus musculus) (UniProt Q61831); experiment: JNK3 AlphaScreen Assay (AID 530); conditions: JNK3 lysate, c-Jun phosphorylation; series mostly up to 57.1 µM;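 also: kinase came from lysate of stimulated human HepG2 cells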
Summary of the method: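 Phosphorylation of biotinylated GST-cJun(1-79) at Ser73 is measured by AlphaScreen proximity luminescence. Enzyme is JNK3 in HepG2 lysates activated with interleukin-1beta and tumor necrosis factor alpha; ATP is 10 uM final.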

outcome, inactive:
CCCCCCN(C(=O)CCCCCN1C(=O)NC(C2CCCCC2)C(C(=O)OCc2ccccc2)=C1C)C(C(=O)NCCCC)c1ccc(OCC(=O)OC)c(C(=O)OC)c1 (stereo not given), COC(=O)c1ccc(C(/C=C/[C@@H](C)C(=O)NCCc2c[nH]c3ccccc23)NC(=O)OCc2ccccc2)cc1 (stereo not given in full), CN(C)C(=O)[C@H]1C[C@@H]1[C@H](NC(=O)OCc1ccccc1)c1ccccc1, COC(=O)c1ccc(C(/C=C/[C@@H](C)C(=O)NCc2ccccc2)NC(=O)OCc2ccccc2)cc1 (stereo not given in full), CCCCCCN(C(=O)CCCCCN1C(=O)NC(c2ccc(-c3ccccc3)cc2)C(C(=O)OCc2ccccc2)=C1C)C(C)C(=O)NCCCC (stereo not given), CNC(=O)[C@@]1(Cc2ccccc2)C=C[C@@H](C)N1C(=O)OC, COC(=O)c1ccc(C(NC(=O)OCc2ccccc2)/C(=C/[C@@H](C)C(=O)NCc2ccc(-c3ccccc3)cc2)c2cccnc2)cc1 (stereo not given in full), CNC(=O)[C@]1(C)C[C@H]1[C@H](NC(=O)[C@]1(C)C[C@H]1[C@H](NC(=O)[C@]1(C)C[C@H]1[C@H](NC(=O)[C@]1(C)C[C@H]1[C@H](NC(=O)OCc1ccccc1)c1ccccc1)c1ccccc1)c1ccccc1)c1ccccc1, COC(=O)c1ccc(C(NC(=O)OCc2ccccc2)/C(=C/[C@@H](C)C(=O)NCc2ccc(OC)c(OC)c2)c2cccnc2)cc1 (stereo not given in full), C=C(N(C)C)[C@]1(C)C[C@H]1[C@H](NC(=O)CNC(=O)OCc1ccccc1)c1ccccc1, COC(=O)c1ccc(C(NC(=O)OCc2ccccc2)/C(F)=C/[C@@H](C)C(=O)N(C)Cc2cccnc2)cc1 (stereo not given in full), CCCCCCN(C(=O)CCCCCN1C(=O)NC(c2ccc(-c3ccccc3)cc2)C(C(=O)OCc2ccccc2)=C1C)C(C(=O)NCCCC)c1ccc(O)c(C(=O)OC)c1 (stereo not given), COC(=O)c1ccc(C(/C=C/[C@@H](C)C(=O)NCCN2CCCC2)NC(=O)OCc2ccccc2)cc1 (stereo not given in full), COC(=O)c1ccc(C(/C=C/[C@@H](C)C(=O)NCc2cc(C)n(C)n2)NC(=O)OCc2ccccc2)cc1 (stereo not given in full), COCCNC(=O)[C@@]1(C)C=C[C@@H](Cc2ccccc2)N1C(=O)c1ccccc1, COC(=O)c1ccc(C(NC(=O)OCc2ccccc2)/C(=C/[C@@H](C)C(=O)NC2CCCCC2)c2cccnc2)cc1 (stereo not given in full), C[C@]1(C(=O)NCCc2c[nH]c3ccccc23)C=C[C@@H](Cc2ccccc2)N1C(=O)c1ccccc1, C[C@@H]1C=C[C@](Cc2ccccc2)(C(=O)NCCN2CCOCC2)N1C(=O)c1ccccc1, CC(C)NC(=O)[C@@H]1C[C@@]1(C)[C@@H](NC(=O)OCc1ccccc1)c1ccccc1, COC(=O)[C@H](Cc1ccccc1)NC(=O)[C@]1(C)C[C@H]1[C@H](NC(=O)OCc1ccccc1)c1ccccc1, COC(=O)[C@H](Cc1ccccc1)NC(=O)[C@H]1C[C@@H]1[C@H](NC(=O)OCc1ccccc1)c1ccccc1, CC(=O)N1C2(C=CC1(C)C(=O)NCc1cc(F)cc(C(F)(F)F)c1)CCCCC2 (stereo not given), CC1(C(=O)NCCCNc2ncc(C(F)(F)F)cc2Cl)C=CC2(CCCCC2)N1C(=O)c1ccccc1 (stereo not given), CN(C)c1ccc(CNC(=O)C2(C)C=CCN2C(=O)c2ccccc2)cc1 (stereo not given), CC1(C(=O)NCCc2c[nH]c3ccccc23)C=CCN1C(=O)c1ccccc1 (stereo not given), COC(=O)c1ccc(C(NC(=O)OCc2ccccc2)/C(=C/[C@@H](C)C(=O)NCc2cccnc2)c2cccnc2)cc1 (stereo not given in full), CC1(C(=O)NCC2CC2)C=CC2(CCCCC2)N1C(=O)c1ccccc1 (stereo not given), CCCCNC(=O)C(c1ccc(OCC(=O)OC)c(C(=O)OC)c1)N(CCc1ccccc1)C(=O)CCCCCN1C(=O)NC(c2ccc(-c3ccccc3)cc2)C(C(=O)OCc2ccccc2)=C1C (stereo not given), COC(=O)[C@H](Cc1ccccc1)NC(=O)[C@@]1(C)C[C@@H]1[C@@H](NC(=O)OCc1ccccc1)c1ccccc1, COC(=O)c1ccc(C(NC(=O)OCc2ccccc2)/C(F)=C/[C@@H](C)C(=O)NCCN2CCOCC2)cc1 (stereo not given in full), CC(=O)N1CC=CC1(C)C(=O)NCc1cc(F)cc(C(F)(F)F)c1 (stereo not given), CCCCNC(=O)C(c1ccc(OCC(=O)OC)c(C(=O)OC)c1)N(Cc1ccccc1)C(=O)CCCCCN1C(=O)NC(c2ccc(-c3ccccc3)cc2)C(C(=O)OCc2ccccc2)=C1C (stereo not given), COC(=O)c1ccc(C(NC(=O)OCc2ccccc2)/C(F)=C/[C@@H](C)C(=O)NCCO)cc1 (stereo not given in full), COC(=O)c1ccc(C(NC(=O)OCc2ccccc2)/C(=C/[C@@H](C)C(=O)NCc2nc3ccccc3n2C)c2cccnc2)cc1 (stereo not given in full), Cc1ccc(CNC(=O)C2(CC(C)C)C=CCN2C(=O)c2ccccc2)o1 (stereo not given), C[C@@H]1C=C[C@](Cc2ccccc2)(C(=O)NCCc2c[nH]c3ccccc23)N1C(=O)c1ccccc1, CCCCCCN(C(=O)CCCCCN1C(=O)NC(c2ccc(C(C)(C)C)cc2)C(C(=O)OCc2ccccc2)=C1C)C(C(=O)NCCCC)c1ccc(OCC(=O)OC)c(C(=O)OC)c1 (stereo not given), CCCCCCN(C(=O)CCCCCN1C(=O)NC(c2ccc3ccccc3c2)C(C(=O)OCc2ccccc2)=C1C)C(C(=O)NCCCC)c1ccc(OCC(=O)OC)c(C(=O)OC)c1 (stereo not given), COC(=O)c1ccc(C(NC(=O)OCc2ccccc2)/C(C)=C/[C@@H](C)C(=O)NCc2cc(F)cc(F)c2)cc1 (stereo not given in full), COC(=O)c1ccc(C(NC(=O)OCc2ccccc2)/C(C)=C/[C@@H](C)C(=O)N2CCN(C)CC2)cc1 (stereo not given in full)
